Measurements from PubChem BioAssay (NCI).
The panel holds about 83,000 compounds, 20% with a hit somewhere; the sample as a whole holds those more often.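 Step 1: grow cells in 96-well plates. Step 2: add test compound at a single concentration. Step 3: incubate 48 h. Step 4: record percent growth.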 The source made the active and inactive calls. Rule for the calls: active = growth percent below 10; inactive = the rest.

Experiments:
Assay in all cases: NCI-60 one-dose screen, 48 h (100 = growth as untreated, 0 = no growth, -100 = all killed)
Conditions in all cases: 10 µM unless noted
[1] = test system: NCI-H23 lung
[2] = test system: NCI-H226 lung
[3] = test system: NCI-H322M lung
[4] = test system: HOP-62 NSCLC
[5] = test system: NCI-H460 lung
[6] = test system: NCI-H522 lung
[7] = test system: A549/ATCC NSCLC
[8] = test system: 786-0 renal
[9] = test system: COLO 205 colon
[10] = test system: DU-145 prostate
[11] = test system: K-562 leukemia
[12] = test system: MALME-3M melanoma
[13] = test system: MDA-MB-231 breast
[14] = test system: RXF 393 renal
[15] = test system: SF-268 CNS
[16] = test system: SF-295 CNS
[17] = test system: SF-539 CNS
[18] = test system: UACC-257 melanoma
[19] = test system: M14 melanoma

Measured: growth

CCOC(=O)c1ccc(Nc2nc(NN)nc(-c3ccc(F)cc3)c2C#N)cc1
inactive: [1] 110% | [2] 116% | [3] 109% | [4] 103% | [5] 112% | [6] 98.5% | [7] 105% | [8] 103% | [9] 119% | [10] 113% | [11] 32.2% | [12] 98.5% | [13] 76.7% | [14] 142% | [15] 109% | [16] 97.8% | [17] 104% | [18] 103% | [19] 98%

COc1cc2c(c(OC)c1OC)C(=O)CC(c1cccc(NC(=O)c3cc(NC(=O)[C@@H](N)CO)ccc3C)c1)O2 (some centres not stated)
inactive: [1] 112% | [2] 103% | [3] 108% | [4] 108% | [5] 123% | [6] 93% | [7] 102% | [8] 107% | [9] 131% | [10] 119% | [11] 91.4% | [12] 103% | [13] 111% | [14] 119% | [15] 111% | [16] 101% | [17] 99.7% | [18] 104% | [19] 119%

COc1cc(/C=C/C(=O)c2ccc(C)cc2)ccc1Oc1nc(Nc2ccc(F)cc2)nc(N(C)C)n1
active: [17] -31.9%
inactive: [1] 39% | [2] 61.9% | [3] 74.1% | [4] 86.4% | [5] 34.4% | [6] 44.8% | [7] 60% | [8] 37.5% | [9] 86.8% | [10] 50.1% | [11] 26.8% | [12] 69% | [13] 31.2% | [14] 47.8% | [15] 47.1% | [16] 30% | [18] 41.3% | [19] 56.9%

CN(C)c1nc(NCCNS(=O)(=O)c2ccc(C(=O)/C=C/c3ccc(F)cc3)cc2)nc(Nc2ccc(F)cc2)n1
active: [1] -84% | [2] -74.4% | [3] -22.6% | [4] -71.2% | [5] -75.2% | [6] -96.1% | [7] -56.4% | [8] -85.6% | [9] -85.7% | [10] -83.9% | [11] -21.9% | [12] -83.3% | [13] -93% | [14] -97% | [15] -59% | [16] -78.3% | [17] -99.7% | [18] -80.6% | [19] -83%

C=C1CCC2C3(C)COC(c4cccs4)OC3CCC2(C)C1CC(Sc1ccccc1)C1=CCOC1=O (configuration not stated)
inactive: [1] 79.1% | [2] 87.7% | [3] 94.9% | [4] 118% | [5] 107% | [6] 65.5% | [7] 79.7% | [8] 91.9% | [9] 115% | [10] 94.4% | [11] 40.7% | [12] 103% | [13] 89.3% | [14] 107% | [15] 96.6% | [16] 92.5% | [17] 95% | [18] 95.6% | [19] 83.3%

COc1ccc(/C=C/c2nc3ccccc3c(=O)n2CC(=O)Nc2ccc(OC)cc2)cc1
inactive: [1] 53.9% | [2] 61.1% | [3] 83.3% | [4] 51.7% | [5] 50.8% | [6] 70.3% | [7] 46.9% | [9] 87.8% | [10] 77.2% | [11] 95.3% | [12] 73.7% | [13] 27.3% | [14] 70.5% | [15] 71.4% | [16] 74.6% | [18] 103% | [19] 90.3%
active: [8] -12.7% | [17] -18.5%

Cn1cc(-c2cc3nc(-c4cn(C)c5ncc(Br)cc45)cc(N)n3n2)c2cc(Cl)ccc21
active: [1] -77% | [2] -40.8% | [3] -73.1% | [4] -78.1% | [5] -69.9% | [6] -79.8% | [7] -75.2% | [8] -65.3% | [9] -77.6% | [10] -58.3% | [11] -29.2% | [12] -91.9% | [13] -85.5% | [14] -64.4% | [16] -72.5% | [17] -96.9% | [18] -82.7% | [19] -86.8%
inactive: [15] 20.1%

N/C(=N\c1nc2ccccc2s1)NC(=O)Nc1ccc(Cl)cc1Cl
inactive: [18] 18.8%
active: [1] -83.4% | [2] -40.2% | [3] -51.3% | [4] -77% | [5] -95.9% | [6] -78.6% | [7] -85.4% | [8] -78.6% | [9] -87.7% | [10] -74.2% | [11] 9.51% | [12] -75.2% | [13] -83.4% | [14] -84% | [15] -2.76% | [16] -98.5% | [17] -78.2% | [19] -53.6%
